32 compounds from PubChem BioAssay (NCATS) can be followed below.

Results filed as inconclusive are left out. Active and inactive are the calls of the source. Calls come from the whole dose curve.

The nature of the first assay: Primary qHTS to identify inhibitors of SARS-CoV-2 cell entry (AID 1645846). Note: nearly all actives have a fitted effect of over 45% in size. The note with it: SARS-CoV-2 pseudovirus cell entry assay, luminescence; activity change, negative = inhibition: at 57.1 µM (top of the series) unless noted; series mostly up to 57.1 µM. From the text: Assay Provider: Wei Zheng, Ph.D.
National Center for Advancing Translational Sciences, National Institute of Health, Rockville, MD.
SARS-CoV-2 spike protein, within the viral envelope, mediates viral attachment and infection of host cells. The SARS-CoV-2 spike protein specifically binds to the host receptor ACE2 (Angiotensin-converting enzyme 2). This interaction promotes endocytosis of the viral particle, additional events lead to viral-host cell membrane fusion and release of the viral contents, allowing viral replication.
While SARS-CoV-2 requires BSL-3 facilities for live virus work, pseudotyped partices (PP) that incorporate SARS-CoV-2 spike proteins without replication elements could facilitate studies on viral entry mechanisms in a BSL-2 setting. This PP cell entry assay could also enable screening of small molecule compound libraries in BSL-2 setting to identify inhibitors of SARS-CoV-2 cell entry.
PROTOCOL TABLE (format as described by Inglese J, Shamu CE and Guy RK. 2007)
SEQUENCE No. (e.g., 1, 2, 3, etc.); […] (e.g., Cells, Incubation, Reagent, etc.); VALUE and DESCRIPTION.
1. Cells. Seed 1500 HEK293-ACE2 cells (Expi293F with stable expression of human ACE2) in 2 uL/well media (DMEM, 10% FBS, 1x L-glutamine, 1x Pen/Strep, 1 ug/ml puromycin) in white 1536-well assay plates (Greiner #782073).
2. Incubation. Incubate at 37C with 5% CO2 overnight (~16 h).
3. Compounds. Dispense 23 nL/well compounds in DMSO via pin transfer.
4. Incubation. Incubate for 1 hr at 37C 5% CO2.
5. Reagent. Dispense 2 uL/well of SARS-CoV-2-S pseudotyped particles. [a] PPs are produced with murine leukemia virus pseudotyping. [b] SARS-CoV-2-S is Wuhan-Hu-1 sequence (BEI #NR-52420) with C-terminal 19 amino acid truncation.
6. Centrifuge. […]
7. Incubation. Incubate at for 48 hr at 37C 5% CO2
8. Centrifuge. Remove supernatant with gentle centrifugation using a Blue Washer (BlueCat Bio).
9. Reagent. Dispense 4 uL/well of Bright-Glo Luciferase detection reagent (Promega #E2620).
10. Incubation. Incubate for 5 min at room temperature.
11. Detection. Read luminescence signal (Viewlux plate reader, PerkinElmer). Data was normalized with wells containing SARS-CoV-2-S PP as 100%, and wells containing bald PP (no fusion protein) as 0%.
For the compound `Cc1ccc(C(=O)C(=O)O)cc1C`, the activity change, negative = inhibition was -19.4%. For `CCOP(=S)(OCC)Oc1ccc2c(C)c(Cl)c(=O)oc2c1`, the activity change, negative = inhibition is 69.2%. Still for that read-out and setting: the value for `CC(C)(C)c1ccc(O)cc1` was -17.1%. In the case of `Nc1nc(-c2ccccc2)c(Br)c(=O)[nH]1`, the Potency entry is “inactive”. Consider `CCOC(=O)O[C@]1(C(=O)OCCl)CC[C@H]2[C@@H]3CCC4=CC(=O)C=C[C@]4(C)[C@H]3[C@@H](O)C[C@@]21C`, for which the Potency entry is “inactive”.

In the case of `NC(=O)c1cc[n+](CC2=C(C(=O)[O-])N3C(=O)[C@@H](NC(=O)Cc4cccs4)[C@H]3SC2)cc1`, the Potency entry is “inactive”. The same measure, in the same setting: the value for `CC(=O)Nc1ccc(CC(=O)O)cc1` was “inactive”. As to `COCCOC(=O)C1=C(C)NC(C)=C(C(=O)OC(C)C)C1c1cccc([N+](=O)[O-])c1` (stereo not given), the activity change, negative = inhibition was -23.8%. The same measure, in the same setting: as for `CCOC(=O)[C@H](CCc1ccccc1)N[C@H]1CCCN2CCC[C@@H](C(=O)O)N2C1=O`, the figure is -27.1%; as for `CC(C)c1cccc(C(C)C)c1O`, -52.4%. In the case of `Cc1ccc(C(C)C)cc2c(C)ccc1-2`, the Potency entry was “inactive”.

As for `COc1cc(C(=O)NC2CCCNC2)cc(OC)c1OC` (stereo not given), the activity change, negative = inhibition was -15.8%.

With `C#CCN[C@@H]1CCc2ccccc21`, the Potency entry was “inactive” and the activity change, negative = inhibition was -2.27%. As to `CO/N=C(/C(=O)N[C@@H]1C(=O)N2C(C(=O)[O-])=C(C[n+]3ccn4ncccc43)CS[C@H]12)c1nsc(N)n1`, the Potency result is “inactive”. Regarding `Nc1ccc(S(N)(=O)=O)cc1`, the activity change, negative = inhibition was -17.3% and the Potency entry was “inactive”.

For the compound `Cc1c[nH]c2ccccc12`, the activity change, negative = inhibition is -24.2%.

For the compound `O=c1[nH]cnc2[nH]ncc12`, the Potency entry was “inactive” and the activity change, negative = inhibition was -11.8% [at 114 µM]. As for `C/C(=C(\CCO)SS/C(CCO)=C(\C)N(C=O)Cc1cnc(C)nc1N)N(C=O)Cc1cnc(C)nc1N`, the activity change, negative = inhibition is -31.6%. Consider `NC(=O)NC(=O)Cc1ccccc1`, for which the Potency entry was “inactive”. For the compound `CCc1cc(C(N)=S)ccn1`, the activity change, negative = inhibition was -20.7% and the Potency result was “inactive”. In the case of `NS(=O)(=O)c1cc(C(=O)O)cc(N2CCCC2)c1Oc1ccccc1`, the Potency entry was “inactive”. For `CC(C)(C)C(=O)Oc1ccc(S(=O)(=O)Nc2ccccc2C(=O)NCC(=O)O)cc1`, the activity change, negative = inhibition was -32.8% and the Potency result is “inactive”.

With `Nc1ncnc2c1ncn2[C@@H]1O[C@H](CO)[C@@H](O)[C@H]1O`, the Potency result was “inactive” and the activity change, negative = inhibition was -8.35%. The corresponding values for `CCCc1nn(C)c2c(=O)[nH]c(-c3cc(S(=O)(=O)N4CCN(C)CC4)ccc3OCC)nc12` are “inactive” and -6.94%. In the case of `Nc1ncn([C@H]2C[C@H](O)[C@@H](CO)O2)c(=O)n1`, the activity change, negative = inhibition was -12.8%. Turning to `NC(CO)(CO)CO`, the Potency entry is “inactive”. On the same count and under the same terms, as for `Cc1ccccc1C(=O)N1CC/C(=N\OS(=O)(=O)O)c2ccc(Cl)cc21`, the entry is “inactive”. As for `CCn1cc(C(=O)O)c(=O)c2cnc(N3CCCC3)nc21`, the activity change, negative = inhibition came to 0.588% [at 11.3 µM].

Regarding `NCCNCCNCCNCCN`, the activity change, negative = inhibition was 4.56% [at 11.3 µM]. As to `Nc1ccc(C(=O)O)cc1`, the Potency result is “inactive”. For the compound `CNC[C@H](O)[C@@H](O)[C@H](O)[C@H](O)CO`, the activity change, negative = inhibition is -19.7%.

Staying with this assay, now noted: SARS-CoV-2 pseudovirus cell entry assay, luminescence; at 27.1 µM (top of the series).
Turning to `CC(=O)NCCCS(=O)(=O)O`, the activity change, negative = inhibition came out at 1.79%.

Staying with this assay, now noted: SARS-CoV-2 pseudovirus cell entry assay, luminescence; at 57.1 µM (top of the series).
Turning to `CC(=O)NCCCS(=O)(=O)O`, the activity change, negative = inhibition was -6.89%.
